# High-throughput results deposited in PubChem by National Center for Advancing Translational Sciences (NCATS).
# A selection: hits, their analogues and other compounds. The true share with any hit is near 21%.
# Pf growth 48h: P. falciparum growth inhibition at 48 hours (one generation). P. falciparum luciferase growth in erythrocytes, 48 h. hit rate 5.9% among 310,000. Potency, µM (top dose mostly 28.7 µM), for inactives: at the highest dose activity change, negative = inhibition, actives largely listed as inhibitors. AID 504832; further: potency means the concentration at half of the fitted maximal effect; on the % scale 0 is the no-effect control and ±100 the full control effect
#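 Parasite viability was followed by luminescence of a genomically integrated firefly luciferase. Cultures held 0.1% parasitemia at 2% hematocrit (final), incubated under 5% CO2 at 37 C.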
# Pf growth 96h: P. falciparum growth inhibition at 96 hour, primary screen for plastid delayed-death inhibitors; P. falciparum luciferase reporter growth, 96 h; Potency, µM (titrated, usually from 28.7 µM), inactives show at the top dose activity change, negative = inhibition, most hits filed as inhibitors; hit rate 6.9% among 320,000; AID 504834; further: potency means the concentration at half of the fitted maximal effect; on the % scale 0 is the no-effect control and ±100 the full control effect
#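 Parasite growth measured via integrated firefly luciferase reporter in P. falciparum. Infected erythrocytes at 2% hematocrit, 0.05% parasitemia final were treated 96 hours at 37 C under 5% CO2, and luminescence was read.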
# Shiga toxin inh: blocks Shiga toxin action in Vero cells | Vero cells, Shiga toxin protein synthesis inhibition reporter | AID 2315 | hit rate 9.2% among 290,000 | inhibition, % at 38.7 µM; in the data active means inhibition mostly above about 28%, no sharp cut-off; inactive means mostly below about 43%; further: 0% is about no effect
# Cycloheximide cs: affects cycloheximide protein synthesis inhibition readout, counter-screen. cell reporter, cycloheximide protein synthesis inhibition counterscreen. max response, %. hit rate 12% among 300,000. AID 2314; in the data active means max response mostly above about 13%, no sharp cut-off; inactive means mostly below about 14%; further: read at 38.3 µM for the half of the compounds with a filed dose; 0% is about no effect
# Sm TGR inh: inhibitors of Schistosoma mansoni thioredoxin glutathione reductase. purified TGR, DTNB reduction, TNB absorbance 405 nm. Potency, µM (series often up to 114 µM), for inactives: at the top dose activity change, negative = inhibition, hits mostly inhibitors. hit rate 3% among 360,000; further: potency means the concentration at half of the fitted maximal effect; on the % scale 0 is the no-effect control and ±100 the full control effect; nearly all actives have a fitted effect of over 60% in size
#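 First, TGR (20 nM dispensed) and NADPH were mixed with compound. Second, a 15 min room-temperature incubation followed. Third, further NADPH and then DTNB were added to start the reaction. Finally, TNB absorbance was monitored kinetically.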
# NS1 function inh: blocks influenza NS1 protein function | Potency, µM (series often up to 46.1 µM), without a hit: at the highest dose activity, positive = more growth | hit rate 0.4% among 270,000 | AID 2326; calls by dose curve; further: potency means the concentration at half of the fitted maximal effect; actives are rising curves; nearly all actives have a fitted effect of over 50% in size
#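 Read-out: OD600 growth recovery of NS1-expressing budding yeast. Cells grown overnight at 30C in -URA glucose medium, washed, resuspended and diluted 1:100 in 2% galactose assay medium, pH 6.0. Same strain lacking NS1 served as positive control.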
# * = called active by the depositor; ? = inconclusive; . = not tested or not shown. Unless noted, the call rests on the fitted dose curve; in most records, active means well fitted curve in the direction sought with a large enough effect; inconclusive means small, poorly fitted or top-dose-only effect, or another doubt; inactive means no such curve, though single readings can be large; an effect the other way counts as inactive or inconclusive.
SMILES,Pf growth 48h,Pf growth 96h,Shiga toxin inh,Cycloheximide cs,Sm TGR inh,NS1 function inh
O=C(OCC(=O)N1CCOCC1)c1ccc(F)cc1Cl,47.3%,82.3%,51.0*,35.4*,-5.2%,8.7%
COCCNC(=O)CCn1c(=O)c2cc(OC)c(OC)cc2n(CC(=O)Nc2ccc(F)c(Cl)c2)c1=O,.,.,.,.,-4.0%,.
Cc1cc(OCc2cn3cccnc3n2)ccc1Cl,27.8%,7.7%,64.9*,71.0*,0.7%,10.7%
COc1cc(OC)cc(N(C(=O)CNC(=O)c2cccs2)C(C(=O)NCC2CCCO2)c2ccccc2)c1 (centres undefined),5.86µM*,?,-3.7,-2.3,9.8%,-6.2%
Cc1c(C(C)(C)O)[nH]c2ccc(C(F)(F)F)cc12,-4.9%,-32.2%,16.8,8.6*,14.1%,-101.1%
CCOC(=O)c1ccc(NC(=O)CC2C(=O)N(c3cccc(OC)c3)C(=O)N2Cc2ccc(OC)cc2)cc1 (centres undefined),.,.,.,.,7.4%,.
COc1ccc(NS(=O)(=O)c2cccs2)c(OC)c1,-8.0%,52.2%,11.7,0.3,-1.3%,0.7%
Cc1ccc(NC(=O)c2cc(C)nc3ccccc23)c(Br)c1,0.0%,-27.5%,.,-2.6,-24.9%,-24.2%
CCCCc1nn2c(=O)cc(COC(=O)c3ccc(NC(=O)c4ccccc4Cl)cc3)nc2s1,.,.,.,.,0.8%,.
COc1ccc(C(C(=O)NCC2CCCO2)N(C(=O)c2snc(C(N)=O)c2N)c2ccccc2)cc1OC (centres undefined),?,?,-5.9,-3.9,-9.6%,-14.1%
O=C(/C=C/c1c(F)cccc1Cl)NCCCN1CCOCC1,8.7%,16.5%,18.3,-2.6,-19.7%,-7.2%
COC(=O)c1ccc(OCC(O)CN2C(=O)c3ccccc3S2(=O)=O)cc1 (centres undefined),1.4%,?,1.7,8.6,.,-11.6%
C/C(=N\NC(=O)c1ccccc1O)C1CC1,7.0%,1.3%,66.4*,18.9,6.2%,-15.4%
COc1ccc(C2c3c(n(C)c4ccccc34)C(=O)N2CC(=O)Nc2ccc(C)c(Cl)c2)cc1 (centres undefined),.,.,.,.,-8.3%,.
Cc1c(S(=O)(=O)Nc2cccc3ccccc23)c(=O)n(C)c(=O)n1C,0.5%,-4.3%,.,.,-2.5%,.
CCN(CC)c1ccc(Nc2cc3n(c(=O)n2)CCc2cc(OC)c(OC)cc2-3)cc1,?,10.4µM*,2.9,10.2,-31.6%,-3.8%
C=CCOc1c(OC)cc(Cl)cc1C1NC(=O)NC(C)=C1C(C)=O (centres undefined),-17.9%,3.29µM*,5.3,-1.1,-0.7%,-4.4%
COc1ccc(NC(=O)c2cc3ccccc3cc2O)cc1,?,8.28µM*,62.3*,33.4*,-13.1%,0.4%
Cc1ccc(N2CC(C(=O)Nc3cccc(F)c3)CC2=O)cc1 (centres undefined),-6.1%,2.33µM*,37.5,-5.2,3.2%,-2.8%
Fc1ccc(Nc2ncnc3onc(-c4ccc(Cl)cc4)c23)cc1Cl,.,.,.,.,4.9%,.
CCC(=O)c1cc2c(cc1NC(=O)C(C)C)OCCO2,-2.4%,2.33µM*,-12.6,17.5,-15.3%,1.8%
CC(NC(=O)c1ccco1)C(c1cccs1)N1CCN(c2ccccc2F)CC1 (centres undefined),?,.,46.7,6.8,0.9%,-54.2%
COc1cccc(/C=C2\CCC(C3CCCC3)C2=O)c1OC (centres undefined),17.4%,0.7%,97.5*,37.6*,-1.1%,-46.7%
COc1cccc(-c2nn(-c3ccccc3)cc2CN(C)Cc2ccon2)c1,-18.4%,19.8%,-9.5,-2.4,12.2%,-8.2%
Cc1cc(C)c(NC(=O)C(=O)NCC(c2cccnc2)N2CCN(Cc3ccccc3)CC2)c(C)c1 (centres undefined),.,.,.,.,20.1%,.
SMILES,Pf growth 48h,Pf growth 96h,Shiga toxin inh,Cycloheximide cs,Sm TGR inh,NS1 function inh
O=C(Nc1cccc2ccccc12)c1ccc(Cn2cc(Cl)cn2)cc1,?,13.1µM*,-19.2,-0.8,12.5%,1.1%
CCCC(=O)c1cc2c(cc1NC(=O)c1ccccc1F)OCCO2,?,11.7µM*,36.6,12.9,-6.4%,.
Cc1cc(C)c(NC(=O)C2CC(=O)N(c3ccc4c(c3)OCCO4)C2)c(C)c1 (centres undefined),.,0.4%,12.9,26.0*,4.5%,2.5%
COc1ccc(CCC(=O)Nc2ccc(Cn3ccnc3)cc2)cc1,?,?,-8.0,0.7,4.1%,14.5%
COc1ccccc1OCCCCN1CCN(C(c2ccccc2)c2ccccc2)CC1,?,11.7µM*,-10.8,-3.0,-23.7%,-9.0%
Oc1ccccc1C1=NCCNC(C(F)(F)F)=C1,0.6%,-3.2%,-2.0,-4.7,.,4.6%
Cc1ccc(C(=O)N[C@@H](C)CN2C3=NC[C@H](C)N3C[C@H]2Cc2ccc(O)cc2)cc1Br,10.4µM*,4.15µM*,5.0,12.2,50.1µM*,-8.0%
Cc1nn(CC(=O)N2CCCC2)c(=O)c2nn(-c3ccccc3)c(C)c12,9.3%,?,-4.6,-2.6,-4.3%,-2.4%
COc1ccc(NC(=O)CCn2c(=O)c3cccn3c3ccccc32)c(OC)c1,?,11.7µM*,-3.2,-7.4,0.0%,2.8%
CCc1ccc(C(=O)c2cn(CC(=O)Nc3cccc(C)c3C)c3nc(C)ccc3c2=O)cc1,.,.,.,.,-4.6%,.
COc1ccc(CN(Cc2cc3cc(OC)c(OC)cc3[nH]c2=O)C(=O)NC2CCCCC2)cc1,.,1.65µM*,-4.5,-5.9,2.5%,2.8%
CN(C(=O)c1cccc(C(F)(F)F)c1)C1CCCc2ccccc21 (centres undefined),-10.4%,-22.2%,-0.9,11.7,-1.2%,7.9%
OC(CNCc1ccc(Cl)cc1)(c1ccccc1)c1ccc(F)cc1 (centres undefined),13.1µM*,?,-14.6,0.7,11.7%,.
CCOC(=O)c1ccc(NC(=O)CSc2nc(=O)n(CCN3CCOCC3)c3c2CCC3)cc1,?,?,.,.,3.9%,.
Clc1ccc(-c2nc3ccccn3c2Nc2ccc3c(c2)OCCO3)s1,.,.,.,.,-12.8%,.
COc1ccc(OCC(=O)Nc2nonc2NC(=O)COc2ccc(OC)cc2)cc1,57.9%,9.28µM*,10.4,10.1,11.3%,-3.2%
O=C1CCC/C1=C\c1ccccc1,0.2%,18.1%,2.5,11.4,44.7µM*,.
Cc1ccccc1Cn1c(=O)n(Cc2ccco2)c(=O)c2ccccc21,-29.0%,-26.8%,12.2,-2.4,-13.2%,-8.2%
CCC(C)N1CCC2(CC1)N=c1c(c3c4c5c(C)c(O)c3c(O)c1=NC(=O)C(C)=CC=C[C@H](C)[C@H](O)[C@@H](C)[C@@H](O)[C@@H](C)[C@H](OC(C)=O)[C@H](C)[C@@H](OC)C=CO[C@@](C)(O5)C4=O)N2 (some centres undefined),9.28µM*,?,.,.,-7.8%,.
Cc1cccc(C(=O)Nc2ccc3c(c2)ncn3C)c1,219.1%,278.6%,68.7*,51.2*,-14.5%,-4.2%
C/C(=N\NC(=O)CN(c1ccccc1)S(C)(=O)=O)c1ccccc1O,11.7µM*,?,-6.7,-3.0,1.5%,.
O=C(O)C1CCCN(S(=O)(=O)Cc2ccccc2)C1 (centres undefined),38.0%,2.33µM*,4.7,-1.3,5.9%,2.7%
CCCCn1cnc2c(cnn2-c2ccc(F)cc2)c1=O,58.4%,-24.5%,120.0*,27.2*,2.8%,-0.7%
Cc1ccccc1CS(=O)(=O)CC(O)CN1CCCC1=O (centres undefined),-7.3%,9.0%,-2.9,-1.1,7.1%,3.4%
Cc1cccc(Nc2ncnc3onc(-c4cccc(Cl)c4)c23)c1C,?,9.28µM*,12.0,8.2*,-12.9%,-52.1%
COc1ccc(Br)cc1CN(C)C(=O)Cc1ccc(OC)c(S(=O)(=O)N2CCOCC2)c1,?,6.57µM*,.,.,-1.9%,.
